We go through 57 compounds from PubChem BioAssay AID588689 (Southern Research Specialized Biocontainment Screening …, 2011).

Hit rate of the full screen: of about 340,000 compounds, about 1,000 (0.29%) were called active. No stated cut-off is given here; in the data, inconclusive means inhibition above about 29% without an active follow-up result; inactive means below that. A selection follows. Entries with a potency or affinity are not part of this list.

For the experiment, the target named is Genome polyprotein (Dengue virus type 2 (strain 16681-PDK53)) (UniProt P29991). Nature of the experiment: Dengue-2 NS5 methyltransferase inhibitors, primary screen, biochemical, confirmation dose response (AID 588689). The settings on record: Dengue-2 NS5 methyltransferase capping enzyme assay, at 25 µM, stronger effect = higher value.

In general, inhibition refers to the relative decrease from the control value, in per cent.

With `CCN(CC)S(=O)(=O)c1ccc(N2CCOCC2)c(NC(=O)c2cc3ccccc3oc2=O)c1`, the inhibition was -2.2% (inactive).

Regarding `COC(CNC(=O)c1cnn2c(C)c(Cc3ccccc3)c(C)nc12)OC`, the inhibition is -1.46% (inactive). With `Cc1cc(NC(=O)CSc2nc3cc(Cl)ccc3o2)no1`, the inhibition was 1.78% (inactive). For the compound `COc1ccc(NC(=S)NN2C(C)CCCC2C)cc1` (stereo not drawn), the inhibition is -6.57% (inactive). For `Cc1ccc(S(=O)(=O)N(C)CC(=O)N2CCCc3ccccc32)cc1`, the inhibition was 3.9% (inactive).

As for `Cc1ccc(S(=O)(=O)N2CCN(C(=O)CN3C(=O)c4ccccc4C3=O)CC2)c(C)c1`, the inhibition was -3.1% (inactive). The same measure, in the same setting: the same measure for `COc1ccc(OC)c(S(=O)(=O)ON2C(=O)c3ccccc3C2=O)c1`: 12.6% (inactive). Take `Cc1cc(C)c(C)c(S(=O)(=O)ON2C(=O)c3ccccc3C2=O)c1C`: the inhibition is -4.83% (inactive).

As to `Cc1ccc(S(=O)(=O)ON2C(=O)c3cccc4cccc(c34)C2=O)cc1`, the inhibition is 14.2% (inactive). For `COC(=O)c1ccnc(SCC(=O)c2ccccc2)c1`, the inhibition is -7.25% (inactive). For `Cc1cc(C)c(N2C(=O)C3C4CC(=O)C(c5ccccc54)C3C2=O)c(C)c1` (stereo not drawn), the inhibition is -3.14% (inactive).

As to `On1c(-c2ccccc2)nc2ccccc21`, the inhibition is -0.77% (inactive). Still for that read-out and setting: as for `c1ccc(-c2nc3ccccc3c3nc4ccccc4n23)cc1`, the figure is 0.36% (inactive).

Consider `O=C(NCCN1CCOCC1)C1CC(=O)N(c2ccc(Cl)cc2)C1` (stereo not drawn), for which the inhibition was -16.7% (inactive).

Consider `S=C(NCc1ccco1)Nc1ccc(Br)cn1`, for which the inhibition is -6.51% (inactive). Still for that read-out and setting: as for `Cc1ccccc1S(=O)(=O)N(CC(O)CN1CCCCC1)c1ccccc1` (stereo not drawn), the figure is -8.27% (inactive); as for `CCOc1ccc(N2C(=O)/C(=C\c3ccccc3OC)S(=O)(=O)C2c2cccc([N+](=O)[O-])c2)cc1` (stereo not drawn), -7.02% (inactive). Still for that read-out and setting: the same measure for `CCOc1ccc(C(=O)Cc2cc(OC)c(OC)cc2[N+](=O)[O-])cc1`: -1.39% (inactive); for `COc1ccc(C(=Cc2cc(OC)c(OC)cc2[N+](=O)[O-])C(=O)O)cc1`: -1.59% (inactive).

`COc1cc(C(=O)N2CCN(c3ccccc3)CC2)c([N+](=O)[O-])cc1OC`: the inhibition is -3.88% (inactive). Consider `CCOC(=O)C1CCCN(C(=O)c2cn(C)c(=O)c3cc(OC)c(OC)cc23)C1` (stereo not drawn), for which the inhibition is -5.65% (inactive). Turning to `C#CCOCCOCCOCCNc1nc(N2CCOCC2)nc(N2CCN(C(=O)CCCCCCCCCCNC(=O)Cn3cc(CCCCCN)nn3)CC2)n1`, the inhibition was 9.92% (inactive). `Cc1cc(Cl)ccc1OC(C)C(=O)N1CCCN(C(=O)C(C)Oc2ccc(Cl)cc2C)CC1` (stereo not drawn): the inhibition was -1.34% (inactive). With `COc1ccc(C2(CNC(=O)CCC(=O)O)CCCC2)cc1OC`, the inhibition is -1.37% (inactive). In addition, the inhibition (measured here: pilot screen replicate inhibition) is -4.84%. As for `Cc1[nH][nH]c(=O)c1C(c1ccc(-c2ccc(Cl)c(Cl)c2)o1)c1c(C)[nH][nH]c1=O`, the inhibition is 61.3% (inactive). Same read-out and setting: as for `O=C(O)c1ccc(-c2cccc(Cl)c2)o1`, the figure is -4.79% (inactive); as for `Cc1[nH][nH]c(=O)c1C(c1ccc(-c2ccc(Cl)cc2)o1)c1c(C)[nH][nH]c1=O`, 21% (inactive). For `O=Cc1ccc(-c2ccc(F)cc2)o1`, the inhibition is -6.55% (inactive).

For `CCC(OC(=O)c1nsc(Cl)c1Cl)C(=O)NCC1CCCO1` (stereo not drawn), the inhibition was -4.98% (inactive). In the case of `CCCc1cc(=O)oc2cc(C)cc(OC(C)C(=O)NCc3cccnc3)c12` (stereo not drawn), the inhibition was -9.54% (inactive).

`NC(=O)Cn1c(O)c(N=NC(=O)CNC(=O)/C=C/c2ccccc2)c2ccccc21`: the inhibition was 3.88% (inactive).

As for `CC(C)CC(COCc1cccc(Cl)c1)N1CCN(C(=O)c2cccc(C(F)(F)F)c2)CCC1=O` (stereo not drawn), the inhibition was 0.79% (inactive). As for `CCOc1ccccc1CN1CCNC(=O)C1CC(=O)NC1CCCCCC1` (stereo not drawn), the inhibition is 7.85% (inactive). Consider `CC(C)CCn1c(SCC(=O)Nc2ccccc2C(F)(F)F)nc2nccnc2c1=O`, for which the inhibition was -2.66% (inactive).

`CCOC(=O)C1CCN(S(=O)(=O)c2ccc(CNC(=O)c3ccccc3)s2)CC1`: the inhibition was -13.1% (inactive). In the case of `COC(=O)Nc1ccc(S(=O)(=O)N2CCCC(C(=O)N3CC(C)OC(C)C3)C2)cc1` (stereo not drawn), the inhibition was -5.54% (inactive). Consider `O=C(CSc1nnc2ccc(-c3ccccn3)nn12)Nc1ccc(F)cc1`, for which the inhibition was 2.75% (inactive). For the compound `C[C@@H]1CN(C(=O)c2cc(COc3cccc(C(F)(F)F)c3)on2)C[C@H](C)O1`, the inhibition was -9.08% (inactive). `COc1ccccc1C(=O)Nc1ccnn1C1CCN(Cc2cn(C)c3ccccc23)CC1`: the inhibition was -3.88% (inactive). Consider `CCC(CC)=NNc1ccc([N+](=O)[O-])cc1[N+](=O)[O-]`, for which the inhibition was -0.89% (inactive). Turning to `C/C(CCC(=O)O)=N/Nc1ccc([N+](=O)[O-])cc1[N+](=O)[O-]`, the inhibition was -3.25% (inactive). With `Cc1ccc(CN2CCN(CC(=O)NC(C)CCc3ccccc3)C2=O)cc1` (stereo not drawn), the inhibition was -4.17% (inactive). Take `CCCc1cc(=O)c2ccc(OCC(C)=O)cc2o1`: the inhibition was -9.24% (inactive).

With `COCCC(=O)NNS(=O)(=O)c1ccc(Cl)cc1`, the inhibition is 5.47% (inactive). As to `CC(C)N(CCNS(=O)(=O)c1ccc(Cl)cc1)C(C)C`, the inhibition was 0.97% (inactive). Consider `CCOc1ccc(NC(=O)c2ccc(S(=O)(=O)N3CCOCC3)cc2)cc1`, for which the inhibition is 1.78% (inactive). Consider `CN1C(=O)C2C3c4ccccc4C(c4ccccc43)[C@@H]2C1=O` (stereo partly drawn), for which the inhibition is -1.31% (inactive).

As to `CC(C(=O)O)N1C(=O)C2C3c4ccccc4C(c4ccccc43)[C@@H]2C1=O` (stereo partly drawn), the inhibition is -2.61% (inactive). As for `CCC(C(=O)O)P(=O)(c1ccc(Cl)cc1)c1ccc(Cl)cc1` (stereo not drawn), the inhibition was -8.59% (inactive).

For the compound `CCCCCSc1nncc(=O)[nH]1`, the inhibition is 4.01% (inactive). For the compound `COC1=CC(=O)C(OC)=C(OC)C1=O`, the inhibition was 6.99% (inactive).

As to `COc1ccc(-c2cccc(NC(=O)c3cccs3)c2)nn1`, the inhibition is -3.63% (inactive).

As to `O=C(CSc1nc2ccccc2s1)Nc1cc(S(=O)(=O)N2CCOCC2)ccc1Cl`, the inhibition was -0.74% (inactive). For `O=C1SCC(c2ccc(Cl)cc2Cl)=NN1Cc1nnc(-c2ccccc2)o1`, the inhibition was -1.48% (inactive). For `O=C(O)CSc1ncnc2c1sc1nc(-c3ccccc3)c3c(c12)CCC3`, the inhibition was 22.7% (inactive). Turning to `O=c1[nH]cnc2c1sc1nc(-c3ccccc3)c3c(c12)CCCC3`, the inhibition was -9.17% (inactive). Regarding `CCN(CC)c1ccc(S(=O)(=O)N2CCOCC2)cc1NC(=O)CSC(=S)N1CCCC1`, the inhibition was -4.86% (inactive).
